Rows were chosen to be rich in hits. Some 1.5% of all compounds tested hit in one or more screens of this group.
RAD52 anneal inh: RAD52 DNA annealing inhibitors, primary screen, biochemical, FRET, single point, set 2; inhibition, % at 18.7 µM; hit rate 0.46% among 360,000; recombinant RAD52 DNA annealing, FRET fluorescence; AID 651710, 2012;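 active means every replicate showing at least 50% inhibition; inconclusive means mean inhibition at least 50% but not in every replicate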
NRP1-CendR mod: modulators of CendR peptide binding to NRP-1, primary screen, biochemical, fluorescence polarization, uHTS | hit rate 0.85% among 360,000 | Neuropilin-1 (Homo sapiens), O14786 | FAM-RPARPAR peptide binding to NRP-1 | inhibition, % at 25 µM;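 active means inhibition or corrected inhibition above about 18%, plus a signal ratio from 0.5 to 1.5, limit read from the data, passing the limit was not always enough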
Target sequence (O14786 whole entry, looked up): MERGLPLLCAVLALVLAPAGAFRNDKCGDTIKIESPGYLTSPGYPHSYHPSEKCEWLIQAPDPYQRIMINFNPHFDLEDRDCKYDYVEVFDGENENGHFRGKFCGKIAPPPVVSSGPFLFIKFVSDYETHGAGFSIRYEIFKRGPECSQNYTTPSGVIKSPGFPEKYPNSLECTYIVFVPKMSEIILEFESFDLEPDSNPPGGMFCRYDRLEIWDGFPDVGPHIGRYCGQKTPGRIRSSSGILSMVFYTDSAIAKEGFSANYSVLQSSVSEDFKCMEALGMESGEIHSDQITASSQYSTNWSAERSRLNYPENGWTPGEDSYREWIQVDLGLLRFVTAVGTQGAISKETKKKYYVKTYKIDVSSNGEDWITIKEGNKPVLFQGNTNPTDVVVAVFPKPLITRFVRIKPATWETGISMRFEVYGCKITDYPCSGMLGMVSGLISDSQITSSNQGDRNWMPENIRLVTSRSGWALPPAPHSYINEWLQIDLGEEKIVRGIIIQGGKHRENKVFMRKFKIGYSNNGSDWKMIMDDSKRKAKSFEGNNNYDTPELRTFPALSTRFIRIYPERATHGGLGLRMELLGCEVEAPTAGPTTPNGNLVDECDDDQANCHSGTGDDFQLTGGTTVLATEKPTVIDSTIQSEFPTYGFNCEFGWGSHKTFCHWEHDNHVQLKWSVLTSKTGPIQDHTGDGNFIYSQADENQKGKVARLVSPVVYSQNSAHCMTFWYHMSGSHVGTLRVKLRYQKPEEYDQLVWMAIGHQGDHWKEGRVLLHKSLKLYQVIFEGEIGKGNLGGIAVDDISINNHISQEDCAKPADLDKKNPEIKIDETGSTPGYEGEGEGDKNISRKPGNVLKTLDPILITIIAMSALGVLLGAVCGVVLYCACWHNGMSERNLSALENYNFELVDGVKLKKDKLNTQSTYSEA
Glyco luc inh: increase of ERlucT glycosylation luciferase signal, primary screen, N-linked glycosylation inhibitor project, D54 ERlucT cells, luminescence, set 2; D54 ERlucT glycosylation luciferase reporter, 24 h; percent of 100 nM tunicamycin response; reporter increase, % at 12.5 µM; hit rate 0.23% among 360,000;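 active means mean luciferase reporter signal, scaled so untreated is 0 and the glycosylation-blocking control 100, at or above a set limit in every replicate; inconclusive means mean reaches the limit but not every replicate does; inactive means mean below the limit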;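 further: luciferase carries N-glycosylation sites so blocking glycosylation raises the light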
RAD54 inh: inhibitors of human RAD54 branch migration, primary screen, biochemical, fluorescence, single point; DNA repair and recombination protein RAD54-like (Homo sapiens), Q92698; RAD54 Holliday junction branch migration, FAM/BHQ fluorescence; inhibition, % at 10.4 µM; hit rate 0.14% among 360,000;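 active means mean normalized replicate activity at least 40 and at least half of replicates scoring 40 or more; inconclusive means only one of the two criteria met; inactive means mean below 40 and under half of replicates reaching 40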;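 further: inhibitors cause a drop in the FAM fluorescence signal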
FID counter: compounds displacing fluorescent DNA intercalator, primary screen, artefact control for HCV NS3 helicase inhibitor project, biochemical, FID fluorescence; DNA fluorescent intercalator displacement; inhibition, % at 7.9 µM; hit rate 0.17% among 290,000; in the data active means inhibition above about 37%;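 further: higher means more ethidium bromide displaced from hairpin DNA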
miR122 inh: miR-122 Renilla sensor signal increase in Huh7, primary screen, miR-122 inhibitor project, cell-based, single point, plate reader | activation (reporter increase), % at 12.5 µM | hit rate 0.3% among 340,000 | Huh7 miR-122 Renilla luciferase sensor, 48 h; neutral wells = 0, positive control = 100 | AID 602342, 2012;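 active means mean replicate activation score at least 90 and every replicate individually at or above 90; inconclusive means only one of the two criteria met; inactive means neither criterion met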;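 further: higher luciferase means less miR-122 activity so hits act as miR-122 inhibitors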
RAD52 DNA ctr: DNA-binding compounds via dye displacement, dose response, artefact control for RAD52 inhibitor project, biochemical, fluorescence polarization, cherry-pick; shares compounds with RAD52 anneal inh; Salmon sperm DNA/acridine orange FP displacement; AC50, µM; hit rate 8% among 1,000; AID 652128, 2013;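 active means fitted half-maximal concentration for signal loss at or below twice the highest dose tested, in every separate run, actives reach about 64 µM in these data; inconclusive means runs disagree, or flat partial signal loss, or poor fit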
Numbers stand for hits.

Screening COc1cccc(-c2ccc([C@H]3[C@@H](CO)N4CCCCN(C(=O)c5ccc(F)cc5)C[C@H]34)cc2)c1 returned RAD52 anneal inh inactive, RAD54 inh inactive and miR122 inh inactive.
Screening COc1ccc(NC(=O)N[C@H]2CC[C@@H](CCNC(=O)Nc3cc(F)ccc3F)O[C@H]2CO)cc1 returned RAD52 anneal inh inactive and RAD54 inh inactive.
`Cc1ccc(C(=O)N/C(=C\c2ccc(-c3ccc(Cl)cc3)o2)C(=O)NCCCN(C)C)cc1` gave RAD52 anneal inh 52, NRP1-CendR mod inactive, Glyco luc inh inactive, FID counter 53, miR122 inh inactive and RAD52 DNA ctr inactive.
For COCC(=O)Nc1ccc2c(c1)OC[C@H](C)N(C(=O)COC)C[C@H](C)[C@@H](OC)CN(C)C2=O the results were RAD52 anneal inh inactive.
For C#CCOCCOCCOCCNc1nc(N2CCN(C(=O)[C@H](CCCCN)n3cc(CN)nn3)CC2)nc(N2CCN(C(=O)[C@H](CCCCN)n3cc([C@@H](N)[C@H](C)CC)nn3)CC2)n1 the results were RAD52 anneal inh 72.1, NRP1-CendR mod inactive, Glyco luc inh inactive, RAD54 inh 79.2, miR122 inh inactive and RAD52 DNA ctr 37.2µM.
Cc1ccccc1OCC(O)CNC1CCC(NCC(O)COc2ccccc2C)CC1 (configuration not stated) was read as RAD52 anneal inh inactive, NRP1-CendR mod 20, Glyco luc inh inactive, RAD54 inh inactive, FID counter inactive, miR122 inh inactive and RAD52 DNA ctr inactive.
`Cc1ccc(-c2csc(N(CCCN(C)C)C(=O)c3ccco3)n2)cc1` gave RAD52 anneal inh 64, NRP1-CendR mod inactive, Glyco luc inh inactive, FID counter inactive and RAD52 DNA ctr inactive.
Screening CC(C)NC(=O)Nc1ccc2c(c1)C(=O)N([C@H](C)CO)C[C@@H](C)[C@H](CN(C)S(=O)(=O)c1ccc(Cl)cc1)OCCCC[C@H](C)O2 returned RAD52 anneal inh inactive, RAD54 inh inactive and miR122 inh inactive.
For COc1ccc(C(=O)NC2CC(C)(C)NC(C)(C)C2)cc1S(=O)(=O)N1CCOCC1 the results were RAD52 anneal inh 98.1, NRP1-CendR mod inactive, Glyco luc inh inactive, RAD54 inh inactive, miR122 inh inactive and RAD52 DNA ctr inactive.
Screening CN(C)CCNc1ccc(CO)c2oc3ccc(O)cc3c(=O)c12 returned RAD52 anneal inh 80.9, NRP1-CendR mod inactive, Glyco luc inh inactive, miR122 inh inactive and RAD52 DNA ctr 55.2µM.
`CN(C)CCCNc1nc2cc(-c3cccc(C(F)(F)F)c3)sc2c(=O)n1C` gave RAD52 anneal inh 65.7, NRP1-CendR mod inactive, Glyco luc inh inactive, RAD54 inh inactive, miR122 inh inactive and RAD52 DNA ctr inconclusive.
For O=C([C@H]1N[C@H]2c3ccc(-c4ccc(F)cc4)c(=O)n3C[C@H]2[C@@H]1CO)N1CCOCC1 the results were RAD52 anneal inh inactive, RAD54 inh inactive and miR122 inh inactive.
COC/C=C/C1=CC2=CC(=O)C(C)(OC(=O)c3cnc4ccccc4n3)C(=O)C2=CN1c1ccc(OC)cc1 (configuration not stated) was read as NRP1-CendR mod inactive, Glyco luc inh inactive, RAD54 inh inactive and miR122 inh inactive.
Screening Fc1ccccc1CNc1nc(NCC2CC2)nc2ccsc12 returned RAD52 anneal inh 51, NRP1-CendR mod inactive, Glyco luc inh inactive, RAD54 inh inactive, miR122 inh inactive and RAD52 DNA ctr inactive.
Screening COc1cc2nc(N(CCCN(C)C)C(=O)c3ccc(S(=O)(=O)N4CCc5ccccc54)cc3)sc2cc1OC returned RAD52 anneal inh 69.9, NRP1-CendR mod inactive, Glyco luc inh inactive, RAD54 inh inactive, miR122 inh inactive and RAD52 DNA ctr inactive.
CCOC(=O)c1c(-c2ccccc2)oc2ccc(OCC(O)CNCCN(C)C)cc12 (configuration not stated) was read as RAD52 anneal inh 83.0, NRP1-CendR mod inactive, Glyco luc inh inactive, RAD54 inh inactive, FID counter 51.1, miR122 inh inactive and RAD52 DNA ctr inactive.
For O=C(C[C@H]1C[C@@H]2c3cc(NC(=O)C4CCC4)ccc3O[C@@H]2[C@H](CO)O1)NCC(F)(F)F the results were RAD52 anneal inh inactive, RAD54 inh inactive and miR122 inh inactive.
`Oc1c(CN2CCOCC2)cc(CN2CCOCC2)c(O)c1O` gave RAD52 anneal inh 61, NRP1-CendR mod inactive, Glyco luc inh inactive, RAD54 inh inactive and RAD52 DNA ctr inactive.
For CSc1nc2ccc(S(=O)(=O)N3CCCCC3)cc2s1 the results were NRP1-CendR mod inactive, Glyco luc inh inactive, RAD54 inh inactive, FID counter inactive and miR122 inh inactive.
OCCN1CCN(CC(O)COc2ccc(C34CC5CC(CC(C5)C3)C4)cc2)CC1 (configuration not stated) was read as RAD52 anneal inh 56.8, NRP1-CendR mod inactive, Glyco luc inh inactive, FID counter inactive and RAD52 DNA ctr inactive.
`CN(C)CCCNC(=S)NCC(c1ccc(Cl)cc1Cl)c1c[nH]c2ccccc12` (configuration not stated) gave RAD52 anneal inh 56, NRP1-CendR mod inactive, Glyco luc inh inactive, RAD54 inh inactive, FID counter inactive, miR122 inh inactive and RAD52 DNA ctr inactive.
For CN(C)CCCNc1oc(/C=C/c2cccs2)nc1S(=O)(=O)c1ccccc1 the results were RAD52 anneal inh 52, NRP1-CendR mod inactive, Glyco luc inh inactive, RAD54 inh inactive, FID counter inactive, miR122 inh inactive and RAD52 DNA ctr inactive.
For COc1ccccc1-c1ccc2c(c1)O[C@@H](CN(C)Cc1ccc3c(c1)OCO3)[C@@H](C)CN([C@@H](C)CO)S2(=O)=O the results were RAD52 anneal inh inactive, RAD54 inh inactive and miR122 inh inactive.
Screening CCCCCCCCCCOC(=O)Cn1c(COc2ccc(Cl)cc2)[n+](C)c2ccccc21 returned RAD52 anneal inh 76, NRP1-CendR mod 20, Glyco luc inh inactive, RAD54 inh 57, FID counter inactive and RAD52 DNA ctr inactive.
Cc1ccc(SCCc2cc[n+](CC(=O)c3ccccc3)cc2)cc1 was read as RAD52 anneal inh 53.9, NRP1-CendR mod inactive, Glyco luc inh inactive, FID counter inactive and RAD52 DNA ctr inactive.
